Source: PubChem BioAssay (National Center for Advancing Translational Sciences (NCATS))
ATXN2 expr inh – inhibitors of ATXN2 expression | Potency, µM (highest dose often 57 µM), for inactives: at the top dose activity change, negative = inhibition, usual class: inhibitors | actives 0.72% (n = 360,000) | AID 1745845 | HEK-293 ATXN2-luciferase reporter, luminescence, 24 h; also: % is scaled to controls: 0 for no effect and ±100 for the full control effect; nearly all actives have a fitted effect of over 55% in size
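qHTS (up to 57 uM final) was run with 24 h compound exposure of reporter cells at 37 °C. Each well was multiplexed: SteadyGlo luminescence measured ATXN2-luciferase expression after a fluorogenic Gly-Phe-AFC viability readout (25 uM final).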
DT40 TDP1 no CPT – qHTS for Inhibitors of human tyrosyl-DNA phosphodiesterase 1 (TDP1): qHTS in cells in absence of CPT; AID 686978, 2013; DT40 Tdp1-/- hTDP1 cells, no CPT, ATP luminescence, 48 h; Potency, µM (top dose mostly 46.2 µM), for the others: at the highest dose activity change, negative = growth inhibition, most hits filed as inhibitors; actives 15% (n = 420,000); also: % is scaled to controls: 0 for no effect and ±100 for the full control effect; nearly all actives have a fitted effect of over 55% in size
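Compound effects on proliferation are scored in DT40 Tdp1-/-;hTDP1 cells in the absence of CPT. ATP levels (CellTiter-Glo luminescence) are recorded after a ≥48 hr, 37 °C incubation.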
TGFb inhibitor – inhibitors of TGF-b signaling | HepG2 CAGA-GFP TGF-b/SMAD3 reporter, GFP fluorescence, 18 h; TGF-beta stimulated, 500 pg/mL final | actives 1.2% (n = 410,000) | Potency, µM (titrated, usually from 46.1 µM), inactives show at the top dose activity, negative = inhibition, usual class: inhibitors; also: % is scaled to controls: 0 for no effect and ±100 for the full control effect; nearly all actives have a fitted effect of over 65% in size
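HEPG2 CAGA-GFP reporter cells (1000/well, DMEM with 1% FBS) received compounds, then recombinant TGF-beta at 500 pg/mL final for 18 hours at 37 degrees C. Per-cell GFP summed per well was normalised to unstimulated and stimulated DMSO controls before curve fitting.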
HepG2 viability – HepG2 cytotoxicity, counter-screen for TGF-b inhibitors | Potency, µM (titrated, usually from 46.1 µM), without a hit: at the top dose activity change, negative = cytotoxicity, hits mostly cytotoxic | actives 0.76% (n = 410,000) | HepG2 CAGA-GFP viability, ATP luminescence, 18 h
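CellTiter-Glo luminescence gave cytotoxicity after 18 hours at 37 degrees C. The cells were HepG2 CAGA-GFP in 1% FBS DMEM, stimulated with 500 pg/mL TGF-beta after compound addition. %Activity was normalised to no-cell wells (complete cell-killing) and DMSO (no toxicity), and curves were fitted and classified.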
ATXN viability – cell viability loss in ATXN counter-screen | Potency, µM (titrated, usually from 56.7 µM), hits mostly cytotoxic | S2 cells (HEK-293 line with an ATXN2-luciferase reporter) viability, CellTiter-Fluor protease fluorescence, 24 h | actives 0.49% (n = 400,000); also: nearly all actives have a fitted effect of over 40% in size
TDP1 cell CPT – DT40-hTDP1 cell growth loss with CPT; Potency, µM (doses to about 46.2 µM), for inactives: at the highest dose activity change, negative = growth inhibition, hits mostly inhibitors; chicken DT40 Tdp1-/-;hTDP1 cells + 20 nM CPT, ATP luminescence, 48 h; actives 12% (n = 420,000); also: % is scaled to controls: 0 for no effect and ±100 for the full control effect; nearly all actives have a fitted effect of over 55% in size
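Cell growth measured by CellTiter-Glo luminescence after a minimum 48 h, 37 C compound exposure with 20 nM CPT in Tdp1-knockout DT40 cells stably expressing hTDP1, seeded 400/well; qHTS titration format.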
* marks the source's active call; other numbers are inactive results; i = inactive; ? = inconclusive; nt = no result shown; [ ] = another dose, or the depositor's remark. Only some compounds are listed: those with a hit (about 17% of all), similar ones and a draw of the others. Calls follow the shape of the dose curve; as a rule, active = well fitted curve in the direction sought with a large enough effect; inconclusive = small, poorly fitted or top-dose-only effect, or another doubt; inactive = no such curve, though single readings can be large; an effect the other way counts as inactive or inconclusive. Potency is read from the fitted curve at half-maximal effect.

SMILES	ATXN2 expr inh	DT40 TDP1 no CPT	TGFb inhibitor	HepG2 viability	ATXN viability	TDP1 cell CPT
O=C(CSc1ccc(Cl)cc1)Nc1ccc(-c2nc3ccccc3[nH]2)cc1	-4.7%	8.2µM*	-32.8%	-39.7%	i	11.6µM*
Cn1c(SCC(=O)Nc2sccc2C#N)nnc1C1CC1	1.2%	0.5%	?	15.5%	i	0.6%
Cc1oc2c(C)c3oc(=O)c(CCC(=O)NCCCN4CCCC4=O)c(C)c3cc2c1C	-16.3%	?	3.3%	-4.1%	i	-26.2%
O=C(c1ccc(F)cc1F)N1CCC(c2nc(-c3ccc(S(=O)(=O)N4CCCC4)cc3)no2)CC1	nt	-24.8%	28.4%	-0.4%	nt	4.1%
CC(=O)Nc1ccc(-c2ccnc3c2CC(C(=O)Nc2cccnc2)O3)cc1 (configuration not stated)	-1.6%	3.66µM*	22.4%	-1.0%	i	5.17µM*
Cc1ccccc1CN1CCc2c(OCC(=O)N3CCCc4ccccc43)cccc2C1=O	?	18.4µM*	-46.8%	-25.8%	i	18.4µM*
CC(C)Oc1cccc(C(=O)Nc2ccc(Br)cc2F)c1	57.6%	16.4µM*	9.5%	-1.0%	i	?
CC(C)(C)C(=O)COC(=O)c1cc(-c2cccnc2)nc2ccccc12	-8.9%	2.3%	-4.4%	-9.6%	?	1.1%
O=C1COc2cc(S(=O)(=O)CCC(=O)N3CCN(c4ccccc4F)CC3)c(Cl)cc2N1	-0.4%	nt	-8.8%	-20.3%	i	nt
Cc1ccc(Cl)cc1N1CCN(C(=O)CCS(=O)(=O)c2ccc3c(c2)NC(=O)CO3)CC1	?	10.3µM*	-19.6%	0.3%	i	?
O=C(NCC(c1cccnc1)N1CCN(c2ccccc2F)CC1)c1ccc(F)cc1 (configuration not stated)	-25.3%	20.6µM*	?	-26.2%	?	14.6µM*
CCN(C)c1ccc(/C=N\n2nnnc2N)cc1	136.1%	5.8µM*	1.0%	3.0%	i	7.31µM*
Cc1ccc(-c2nnc(Nc3ccc(Cl)cc3)c3ccccc23)cc1S(=O)(=O)NCC1CCCO1 (configuration not stated)	-10.3%	20.6µM*	?	-6.5%	i	?
O=C(c1oc2ccccc2c1CSCc1ccccc1)N1CCN(c2ncccn2)CC1	?	?	15.8µM*	-42.0%	i	?
CC1(C)Cc2cccc(OC(=O)NCCc3ccc(F)cc3)c2O1	9.5%	?	nt	nt	i	?
COc1ccc(-c2oc(NC(=O)CSc3ncn[nH]3)c(C#N)c2-c2ccc(OC)cc2)cc1	-28.6%	?	?	-96.5%	i	12.6µM*
CCn1c2ccccc2c2cc(NC(=O)COc3cc(C)c(Cl)c(C)c3)ccc21	-10.8%	2.3%	-13.9%	-97.7%	i	-9.0%
CN(C)S(=O)(=O)c1ccc(NC(=O)c2cc(-c3cccs3)nc3ccccc23)cc1	-13.1%	14.6µM*	?	-11.7%	i	?
CCN(CC)C(=O)c1sc(NC(=O)c2cc(-c3ccc(C)s3)nc3ccccc23)c(C(=O)OC)c1C	-5.0%	23.1µM*	?	1.5%	i	?
Cc1cccc(CCNC(=O)CCc2c(C)nc3c(c(C)nn3-c3ccccc3)c2C)c1	-3.2%	14.6µM*	4.6%	0.7%	i	11.6µM*
O=C(C1CCN(S(=O)(=O)c2cccc3nsnc23)CC1)N1CCCCC1	0.7%	15.2%	5.9%	1.0%	i	-18.6%
CC(C)N(C(=O)[C@H]1CC(CC(=O)NCc2cccc(C(F)(F)F)c2)C(=O)N2CCc3c([nH]c4ccccc34)[C@]12C)C(C)C (some centres not stated)	?	23.1µM*	12.6µM*	-91.9%	nt	18.4µM*
O=C(NC1CC1)c1cccc(Nc2ccc(-c3ccc4c(c3)OCCO4)nn2)c1	-9.8%	11.6µM*	-20.4%	-31.7%	i	20.6µM*
CC(=O)N1N=C(c2ccc3ccccc3c2)OC1(C)C	-19.4%	?	6.0%	2.3%	i	18.4µM*
COc1cccc(S(=O)(=O)NCC(=O)N2CCCC2)c1	-5.1%	27.7%	0.0%	-1.4%	i	-12.6%
SMILES	ATXN2 expr inh	DT40 TDP1 no CPT	TGFb inhibitor	HepG2 viability	ATXN viability	TDP1 cell CPT
COc1ccc([N+](=O)[O-])cc1NC(=O)c1cn(-c2ccc(C)c(C)c2)c(=O)c2ccccc12	-11.0%	-32.1%	-4.4%	-4.9%	i	-10.5%
CCOCc1cn(CC(=O)c2ccc([N+](=O)[O-])cc2)c(C)nc1=N	0.6%	?	1.1%	-23.3%	i	23.1µM*
Cc1cccc(NC(=O)[C@@H](NC(=O)[C@@H]2Cc3ccccc3CN2)C(C)C)c1	6.0%	11.5%	6.7%	1.5%	i	-5.0%
CCn1cc(Br)c(C(=O)NC(=S)Nc2ccc(C(=O)OC)cc2)n1	6.6%	?	25.4%	8.8%	i	?
C/C(O)=C(/C#N)c1nc2ccccc2[nH]1	2.9%	?	12.9%	-3.2%	i	?
C/C(=N\NC(=O)c1cccnc1)c1cc2ccccc2o1	-2.7%	-27.0%	3.9%	-12.2%	i	5.7%
O=C(Cc1ccc(F)cc1)OCC(=O)c1cc2ccccc2o1	-0.5%	-15.4%	-37.8%	-2.0%	i	-10.0%
CCOC(=O)c1c(C)n(C)c2ccc(OC(C)=O)cc12	-13.1%	-15.2%	-6.5%	-1.1%	i	-10.0%
COc1ccc(C=CC(=O)c2c(OC)cc(OC)c(OC)c2O)cc1	-6.7%	?	?	-42.3%	i	?
CC(=O)c1cc(-c2ccccc2)n(CCC(=O)Nc2cc(C)cc(C)c2)c1C	nt	?	?	-8.9%	nt	?
CC(=O)c1ccc[n+](CC(=O)c2ccc(F)cc2)c1	nt	-1.3%	-27.6%	0.7%	nt	-7.7%
CCn1c(=NC(=O)C2COc3ccccc3O2)sc2c(OC)ccc(OC)c21 (configuration not stated)	nt	14.6µM*	1.2%	16.5%	i	?
CC1C(=O)N(Cc2ccc(F)cc2)c2ccccc2N1C(=O)c1c(F)cccc1F (configuration not stated)	-31.3%	?	-16.6%	-24.7%	i	16.4µM*
O=C(c1ccc(Cn2c(=O)[nH]c3ccccc3c2=O)cc1)N1CCN(c2ccccn2)CC1	-19.1%	23.1µM*	?	-14.5%	i	?
Cc1cc(C)cc(N(CC(=O)NC(C)(C)C)C(=O)CNC(=O)c2cccs2)c1	2.0%	-1.5%	18.6%	3.0%	i	25.6%
COc1ccccc1CNc1nc(Nc2ccccc2OC)c2sccc2n1	-8.0%	4.61µM*	-8.8%	-30.0%	i	5.8µM*
O=C(CN(c1cccc(C(F)(F)F)c1)S(=O)(=O)c1ccc(Cl)c([N+](=O)[O-])c1)NCc1ccc(F)cc1	?	16.4µM*	?	-47.2%	31.6µM*	16.4µM*
Cc1ccccc1C(=O)N(Cc1ccc(N(C)C)cc1)Cc1ccco1	nt	18.4µM*	nt	-22.2%	nt	?
O=C1C=CC(=O)N1c1ccc2ccccc2c1	-3.9%	5.17µM*	-14.0%	-14.2%	i	4.11µM*
CC(C)c1cc(=O)n2[nH]c(N)nc2n1	-11.9%	-5.5%	-11.9%	-17.1%	i	-3.5%
